Bioassay records: PubChem BioAssay, National Center for Advancing Translational Sciences (NCATS)
This is a sample that favours compounds with a hit; in the whole collection about 1.4% have one here.
EPAC2 antag: EPAC2 (human) antagonism; Q8WZA2; Potency, µM (series often up to 114 µM), for inactives: at the highest dose activity, negative = inhibition, most hits filed as inhibitors; AID 720708; 360,000 compounds, 0.18% hits; EPAC2 GEF exchange of Rap1B-BODIPY-GDP, fluorescence; note: potency is the fitted concentration of half-maximal effect; % is set by controls: 0 for no effect and ±100 for the full control effect; nearly all actives have a fitted effect of over 45% in size
hERG WT inh: inhibitors of human wildtype KCNH2 potassium channel; U2OS, BacMam KCNH2, thallium flux FluxOr; stronger effect = lower value; activity change, % at 1.84 µM; 340,000 compounds, 0.37% hits;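 active = maximum activity change below -70%; inconclusive = maximum activity change between -70% and -50%; inactive = maximum activity change above -50%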; note: % is set by controls: 0 for no effect and ±100 for the full control effect
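U2OS cells were transduced with wild-type KCNH2 virus (2.03 x 10^8 / mL) for 4 h at room temperature, then cultured overnight at 37 C. Thallium flux was read with FluxOr dye. Rate constants were normalized to DMSO controls.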
KCNH2 3.1 inh: KCNH2 3.1 (human) potassium channel inhibition; U2OS KCNH2 3.1, thallium flux FluxOr; stronger effect = lower value; activity change, % (tested at about 1.8 µM); 340,000 compounds, 0.95% hits; AID 720553;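 active = maximum activity change below -70%; inconclusive = maximum activity change from -70% to -50%; inactive = maximum activity change above -50%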;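 note: thallium influx rate constant from kinetic fluorescence after stimulation buffer; % is set by controls: 0 for no effect and ±100 for the full control effect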
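Virally transduced U2OS (3.1 isoform, 4 h infection in dark at RT) → overnight 37 C → FluxOr + Red40 in HBSS/HEPES, 45 min → stimulation buffer, 2 min kinetic read → rate constant vs DMSO controls.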
EPAC1 antag: blocks human EPAC1 exchange factor; O95398; 360,000 compounds, 0.14% hits; Potency, µM (top dose mostly 115 µM), for inactives: at the highest dose activity change, negative = inhibition, actives largely listed as inhibitors; AID 720709; EPAC1 GEF assay, Rap1b-BODIPY-GDP exchange fluorescence;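 note: potency is the fitted concentration of half-maximal effect; plate controls were vehicle for no effect and positive control for full effect; nearly all actives have a fitted effect of over 50% in size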
EPAC1 agonist: EPAC1 (human) agonism; O95398; EPAC1 agonist qHTS, biochemical assay; response scale: 100% = response to 6.5 mM cAMP; Potency, µM (highest dose often 154 µM), inactives show top-dose activation, most hits filed as activators; 360,000 compounds, 0.073% hits; note: potency is the fitted concentration of half-maximal effect; nearly all actives have a fitted effect of over 60% in size
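Nucleotide exchange assay: 100 nM EPAC1 with 250 nM Rap1B loaded with BODIPY-GDP and 50 uM GDP, room temperature. Fluorescence (480/540 nm) read every 5 min for 30 min; signal change normalized to 6.5 mM cAMP as full agonist.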
EPAC2 agonist: EPAC2 (human) agonism. Q8WZA2. EPAC2 activation, biochemical qHTS; response scale: 100% = 6.5 mM cAMP response. Potency, µM (titrated, usually from 154 µM), for the others: at the top dose activation, most hits filed as activators. 360,000 compounds, 0.079% hits. AID 720711; note: potency is the fitted concentration of half-maximal effect; nearly all actives have a fitted effect of over 50% in size
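Fluorescence exchange assay: 100 nM EPAC2 with 250 nM RAP1B-BODIPY-GDP and 50 uM GDP; compounds tested as a concentration-titration series (qHTS). Loss of Rap1-bound BODIPY-GDP fluorescence read at 480/540 nm; data normalized to 6.5 mM cAMP.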
Starred values were filed as active, the others as inactive; ? = inconclusive; / = no result shown. Unless noted, calls come from the whole dose curve; as a rule, active = well fitted curve in the direction sought with a large enough effect; inconclusive = small, poorly fitted or top-dose-only effect, or another doubt; inactive = no such curve, though single readings can be large; an effect the other way counts as inactive or inconclusive.

SMILES	EPAC2 antag	hERG WT inh	KCNH2 3.1 inh	EPAC1 antag	EPAC1 agonist	EPAC2 agonist
O=C(NC1CCCCC1)c1nc(-c2c(F)cccc2F)oc1-c1ccccc1	-1.1%	/	/	11.9%	-10.8%	4.4%
O=c1oc2ccccc2nc1/C=C(O)/C=C/c1ccc(F)cc1	7.2%	10.3	8.8	12.7%	10.6%	-0.4%
CC(C)(C)NC(=O)COC(=O)c1ccc(Cl)c(S(N)(=O)=O)c1	17.6%	4.5	3.1	12.4%	10.6%	-8.8%
COc1ccc(CN2CCOCCOCCOCC2)cc1	5.3%	8.2	-1.4	5.2%	-5.0%	1.1%
COc1ccc(-c2cc(C(F)F)n3ncc(C(=O)N4CCc5ccccc54)c3n2)cc1	58.9%	/	9.0	-17.7%	-15.5%	100µM*
Cc1cc(C)nc(NC(=O)/C=C/c2cccs2)c1	-1.5%	6.0	-8.7	0.3%	-0.6%	13.9%
Cc1ccccc1NS(=O)(=O)c1ccc(OCC(=O)NCC2CCCO2)cc1 (stereo not given)	-3.9%	-172.0*	-184.4*	8.5%	4.1%	18.4%
COC(=O)C[C@H]1C=C[C@@H](NC(=O)C2CC2)[C@@H](CO)O1	-2.8%	/	/	3.8%	-7.5%	-4.5%
Cc1cccc(OCC(=O)N(Cc2ccco2)C2CCS(=O)(=O)C2)c1C (stereo not given)	-19.5%	-1.5	-3.0	3.1%	-19.3%	-8.3%
C[C@@H]1CN([C@H](C)CO)C(=O)CCCn2nncc2CO[C@H]1CN(C)Cc1ccc(Cl)c(Cl)c1	-7.0%	0.1	11.4	-5.4%	-4.5%	-0.5%
CCOc1ccc(C(=O)NC(=S)Nc2ccc(N3CCC(C)CC3)cc2)cc1[N+](=O)[O-]	-7.5%	4.1	-29.0	10.4%	10.0%	6.9%
COc1cc(C2SCCS2)cc(Br)c1Oc1ncccc1[N+](=O)[O-]	-0.6%	3.3	-1.7	-2.2%	5.6%	6.9%
CC(C)N(C)CCOC(=O)C1COc2ccccc2O1 (stereo not given)	1.3%	1.1	-203.7*	1.7%	4.4%	6.1%
COCCN(C(=O)c1ccc(N(C)S(=O)(=O)c2ccc(C)cc2)cc1)c1c(N)n(CC(C)C)c(=O)[nH]c1=O	-28.5%	2.9	16.5	-16.4%	-0.2%	4.5%
CN(C)c1ccc(C(=O)OCC(=O)Nc2ccc(S(N)(=O)=O)cc2)cc1	50.1µM*	2.3	1.5	50.1µM*	?	23.4%
COc1nc(C)cc(C)c1S(=O)(=O)c1ccccc1C	12.6µM*	0.7	-10.0	-0.5%	-0.4%	-0.3%
Nc1nc(CSC(=S)N2CCOCC2)nc(Nc2ccc(F)cc2)n1	9.9%	-1.7	-114.8*	9.2%	-1.9%	2.2%
Cc1cccc2c1-c1sc(C(=O)Nc3ccccc3N3CCN(C)CC3)cc1CO2	-25.8%	-17.1	-71.4*	-21.7%	22.0%	11.5%
NC(=O)C1CCN(CC(=O)Nc2ccccc2Sc2ccc(Cl)cc2)CC1	1.3%	5.4	-1.0	4.5%	0.0%	-3.6%
OCC[C@@H]1C[C@H](O)[C@@H](O)[C@@]2(OCc3ccccc32)O1	-2.6%	-16.1	-136.4*	4.5%	4.2%	11.0%
O=C(NCCc1ccccc1Cl)C1CC(=O)N(C2CCCCC2)C1 (stereo not given)	7.8%	-13.0	11.5	-10.1%	-11.0%	0.4%
CCN(c1ccc(OC)cc1)c1ncnc2nc[nH]c12	4.9%	-7.9	-11.7	-0.9%	-12.9%	-6.1%
C=CC(C)N1C(=O)S/C(=C\c2ccc(N3CCOCC3)cc2C)C1=O (stereo not given)	-1.1%	7.8	-9.2	35.5µM*	-38.4%	1.3%
Cn1cc(/C=C(\NC(=O)c2ccccc2)C(=O)NCCCn2ccnc2)c2ccccc21	2.0%	0.0	-4.6	12.1%	-13.6%	5.4%
O=C1NN(c2ccccc2)C(=O)C2C3C=CC(C4CC34)C12 (stereo not given)	21.6%	-147.0*	14.0	12.8%	-10.6%	5.4%
SMILES	EPAC2 antag	hERG WT inh	KCNH2 3.1 inh	EPAC1 antag	EPAC1 agonist	EPAC2 agonist
Cn1c(=O)c(Nc2ccc(Cl)cc2)c2c3c(cccc31)C(=O)c1ccccc1-2	62.6%	-4.8	-15.3	11.5%	?	112µM*
Cc1ccc(S(=O)(=O)NN2C(=O)/C(=C/c3cccc(F)c3)SC2=S)cc1	31.6µM*	-4.7	10.6	?	-3.2%	-7.6%
c1csc(-c2nc(NCC3CCCO3)c3ccccc3n2)c1 (stereo not given)	-11.1%	7.5	-5.7	-2.4%	6.9%	5.1%
Cc1onc(-c2ccccc2)c1C(=O)N1CCN(c2ccccc2F)CC1	?	16.2	18.8	1.7%	2.1%	-1.8%
CCn1c(CN2CCN(Cc3ccc(C)cc3)C(CCO)C2)nc2ccccc21 (stereo not given)	-5.1%	-24.9	-98.3*	9.4%	4.8%	3.8%
Cc1nnc(SCC(=O)Nc2cc(S(=O)(=O)N3CCCC3)ccc2Cl)n1C1CC1	-2.2%	1.0	-96.7*	-12.6%	3.3%	4.1%
Cc1ccc(CN(C)C(=O)c2ccccc2NC(=O)c2ccccc2)o1	-5.3%	1.8	-8.5	8.5%	2.6%	11.3%
COC(=O)c1nnn(-c2nonc2N)c1CSc1nnc(N)s1	17.8%	-5.8	4.2	12.6%	-4.2%	-3.0%
Cc1ccc(S(=O)(=O)N(C)c2ccc3ccccc3c2)cc1	-17.6%	-4.0	-147.9*	3.6%	12.7%	8.8%
O=C(COc1ccccc1F)Nc1ccc(S(=O)(=O)N2CCCC2)cc1	3.4%	-5.5	-3.6	17.5%	0.5%	10.5%
Cn1cnc(C(=O)NCc2ccc(CNC(=O)OC(C)(C)C)cc2)c1C(=O)NCc1ccc(CNC(=O)OC(C)(C)C)cc1	8.5%	-2.6	-114.6*	-24.1%	-16.4%	-12.8%
COC(=O)[C@]1(Cc2ccccc2)N[C@H](CN(C)C(=O)Nc2ccc(C(F)(F)F)cc2)[C@@H]2C(=O)N(C)C(=O)[C@@H]21	-18.0%	-3.2	-4.1	-4.6%	-4.0%	-1.2%
COc1cccc(-c2nnc(NC(=O)C3CCCCC3)o2)c1	1.3%	-20.4	-84.2*	-4.9%	-9.2%	3.0%
O=C1NC(=S)SC1=Cc1ccccn1	-29.5%	/	/	-23.4%	7.3%	8.0%
COC(=O)c1c(NC(=O)/C=C/C(=O)O)sc(Cc2ccccc2)c1C	-9.3%	2.3	19.6	-1.2%	-3.5%	2.6%
O=C1c2cccc3c(O)ccc(c23)C(=O)N1Cc1ccco1	324.8%	-28.0	-0.6	19.1%	56.2µM*	100µM*
CCNC(=O)C1(C)CCN(C(=O)c2c(F)ccc(C)c2F)C1 (stereo not given)	0.5%	/	/	1.1%	10.1%	6.0%
COc1ccccc1NC(=O)CN1CCCCCC1	0.5%	-7.9	-7.6	-4.9%	6.8%	5.7%
